Data reported in the supplement of paper PMC4840960.
Structures can show the parent of a compound that is named as a salt.

Key:
[1] = tested on: E18 rat cortical neuron-glia co-culture; test: fiber score / MBP score (myelination specific beyond OL differentiation) (ratio); higher = more myelination-specific MBP alignment; conditions: treatment time: 8 days (DIV5-DIV13)
Outline: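 Reported values are fiber score (continuous MBP fiber length per Olig2+ nucleus) divided by MBP score (thresholded MBP area × intensity per Olig2+ nucleus). They come from primary E18 rat cortical co-cultures treated with library compounds at 1 or 5 µM in myelination medium from DIV5 to DIV13, then fixed in 4 % paraformaldehyde, immunostained for MBP and Olig2 with DAPI, and analysed over four 10X fields per well in duplicate wells.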

[2] = tested on: E18 rat cortical neuron-glia co-culture; test: myelination (MBP fiber length per Olig2+ nucleus), % of 1 µM DAPT response (DMSO = 0) (% of DAPT); higher = more myelination, active = 50 or more; conditions: treatment time: 8 days (DIV5-DIV13)
Outline: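 Rat cortical co-cultures from E18 tissue were dissociated with papain and plated at 20,000 cells/well on 96-well plates coated with poly-d-lysine/laminin. From DIV5 to DIV13, library compounds were added at 1 or 5 µM in myelination medium. After fixation in 4 % paraformaldehyde, cultures were immunostained for MBP and Olig2 and counterstained with DAPI, and four 10X fields were analysed in each of duplicate wells. The myelination value is the length of continuous straight MBP fibers per Olig2+ nucleus, normalised so that 0.1 % DMSO is 0 and a 1 µM positive control is 100.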

| SMILES | fiber score / MBP score ([1]; 1 µM) | fiber score / MBP score ([1]; 5 µM) | myelination ([2]; 1 µM) | myelination ([2]; 5 µM) |
| --- | --- | --- | --- | --- |
| C#C[C@]1(O)CC[C@H]2[C@@H]3CCC4=CC(=O)CC[C@@H]4[C@H]3CC[C@@]21CC [Levonorgestrel] | 0.998 | 1.12 | -13.4 (inactive) | 0.485 (inactive) |
| Cc1cc2c(s1)Nc1ccccc1N=C2N1CCN(C)CC1 [Olanzapine] | 1.2 | 0.751 | -0.209 (inactive) | -13.5 (inactive) |
| COc1ccc2[nH]c([S@@+]([O-])Cc3ncc(C)c(OC)c3C)nc2c1 [Esomeprazole] | 0.799 | 0.979 | -10.5 (inactive) | 4.81 (inactive) |
| C[C@@H]1C[C@H]2[C@@H]3C[C@H](F)C4=CC(=O)C=C[C@]4(C)[C@@]3(F)[C@@H](O)C[C@]2(C)[C@@]1(O)C(=O)SCF [Fluticasone] | 0.729 | 0.694 | -47.4 (inactive) | -24.8 (inactive) |
| CC(=O)[C@@]1(O)CC[C@H]2[C@@H]3C[C@H](C)C4=CC(=O)C=C[C@]4(C)[C@@]3(F)[C@@H](O)C[C@@]21C [Fluorometholone] | 0.809 | 0.856 | -5.67 (inactive) | 2.04 (inactive) |
| CC(=O)S[C@@H]1CC2=CC(=O)CC[C@]2(C)[C@H]2CC[C@@]3(C)[C@@H](CC[C@@]34CCC(=O)O4)[C@H]12 [Spironolactone] | 0.765 | 1.22 | -5.5 (inactive) | 6.33 (inactive) |
| COCCOC(=O)C1=C(C)NC(C)=C(C(=O)OC(C)C)C1c1cccc([N+](=O)[O-])c1 (stereo not drawn) [Nimodipine] | 0.486 | 0.338 | -18.6 (inactive) | -24.9 (inactive) |
| O=C(O[C@H]1[C@H](Oc2ccccc2COC(=O)C2(O)C=CCCC2=O)O[C@H](CO)[C@@H](O)[C@@H]1O)c1ccccc1 (stereo partly drawn) [Tremulacin] | 0.746 | 2.76 | -11.2 (inactive) | 30.4 (inactive) |
| N[C@@H](Cc1cc(I)c(Oc2ccc(O)c(I)c2)c(I)c1)C(=O)O [Triiodothyronine] | 0.895 | 1.21 | -11.4 (inactive) | 24.8 (inactive) |
| CC1(C)S[C@@H]2[C@H](NC(=O)[C@H](N)c3ccc(O)cc3)C(=O)N2[C@H]1C(=O)O [Amoxicillin] | 0.764 | 0.761 | -18.6 (inactive) | -33.3 (inactive) |
| COc1cc2c(cc1OC)C(=O)C(CC1CCN(Cc3ccccc3)CC1)C2 (stereo not drawn) [Donepezil] | 0.462 | 0.277 | -20.8 (inactive) | -26.1 (inactive) |
| CC(Oc1c(Cl)cccc1Cl)C1=NCCN1 (stereo not drawn) [lofexidine] | 0.929 | 1.1 | -15.8 (inactive) | 2.57 (inactive) |
| CN(C)CCCSc1ccccc1NC(=O)/C=C/c1ccccc1 [Cinanserin] | 0.858 | 0.995 | -5.83 (inactive) | 9.08 (inactive) |
| CN(C)CCN(Cc1ccccc1)c1ccccn1 [Tripelennamine] | 0.67 | 0.588 | -35.6 (inactive) | -33.5 (inactive) |
| COC(=O)[C@H](c1ccccc1Cl)N1CCc2sccc2C1 [Clopidogrel] | 0.707 | 0.858 | -6.76 (inactive) | -2.98 (inactive) |
| Clc1ccc2c(c1)CCc1cccnc1C2=C1CCNCC1 [Desloratadine] | 0.902 | 0.803 | -12.9 (inactive) | -23.3 (inactive) |
| C[C@]12CC[C@@H]3c4ccc(OS(=O)(=O)O)cc4CC[C@H]3[C@@H]1CCC2=O [Estrone sulfate] | 1.04 | 1.16 | 3.23 (inactive) | 5.79 (inactive) |
| CC1CNc2c(cccc2S(=O)(=O)N[C@@H](CCCNC(=N)N)C(=O)N2CC[C@@H](C)C[C@@H]2C(=O)O)C1 (stereo partly drawn) [Argatroban] | 0.647 | 0.566 | -43.9 (inactive) | -49.9 (inactive) |
| COc1ccc(/C=C/C(=O)Nc2ccccc2C(=O)O)cc1OC [Tranilast] | 0.857 | 0.89 | -12.7 (inactive) | -4.27 (inactive) |
| CCc1nn(CCCN2CCN(c3cccc(Cl)c3)CC2)c(=O)n1CCOc1ccccc1 [Nefazodone] | 0.932 | 0.76 | 2.86 (inactive) | 2 (inactive) |
| COc1ccccc1N1CCN(CCCNc2cc(=O)n(C)c(=O)n2C)CC1 [Urapidil] | 0.767 | 0.799 | -28.5 (inactive) | -23.7 (inactive) |
| CC(C[N+](C)(C)C)OC(N)=O (stereo not drawn) [Bethanechol] | 0.372 | 0.379 | -14.3 (inactive) | -14.6 (inactive) |
